# Laboratory results taken from ChEMBL document CHEMBL1201862, “PubChem BioAssay data set” (2004).
# About 4,900 (9.2%) of roughly 53,000 sequences were called active. Rule as the data show it: active = GI50 up to about 1.1 µM and inactive = higher. The entries come from a sample that favours actives as a whole. Entries with a potency or affinity are not part of this list.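 Tested at 5 concentrations; 48 h exposure; 96-well plates; endpoints linearly interpolated, else capped at highest concentration. The concentration for 50% growth inhibition is given as GI50.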
# Test system: NCI-H522
# Assay: NCI tumour cell line growth inhibition, 48 h
row,Substance,GI50 [µM]
1,"CISPLATIN, CHEMBL11359",2.03
2,"cis-Bis[[(trimethylsilyl)methyl]amino]tetrachloroplatinum(IV), CHEMBL2146191",8.22
3,"[Bis(aminomethyl)tetramethylenesilane]tetrachloropaltinum(IV), CHEMBL2146189",2.18
4,"[Bis(aminomethyl)diethylsilane]tetrachloroplatinum(IV), CHEMBL2146203",2.65
5,"[Bis(aminomethyl)dimethylsilane]dichloroplatinum (II), CHEMBL2146201",4.94
6,"[Bis(aminomethyl)pentamethylenesilane]tetrachloropaltinum(IV), CHEMBL2146204",0.776
7,"[Bis(aminomethyl)tetramethylenesilane]dichloropaltinum(II), CHEMBL2146205",7.62
8,"mu-(1,7-nanodiamine-N,N')bis-(cis-aminedichloroplatimum (II)), CHEMBL2146215",7.94
9,"[Bis(aminomethyl)pentamethylenesilane]dichloropaltinum(II), CHEMBL2146202",1.52
10,"[Bis(aminomethyl)dimethylsilane]tetrachloroplatinum(IV), CHEMBL2146190",1.83
